These results are taken from PubChem BioAssay (NCI).

Several values for one entry are separate records, joined by “and”; a condition that tells them apart may be missing. Equal entries are not always repeated. The panel holds about 83,000 compounds, 20% with a hit somewhere; the sample as a whole holds those more often.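 The endpoint reported here, percent growth, reads 100 for growth as untreated, 0 for no net growth and -100 for all cells dead.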 Values without a mark were called inactive.

The first test deals with SW-620 colon. The test can be described thus: NCI-60 one-dose screen, 48 h (100 = growth as untreated, 0 = no growth, -100 = all killed). To be noted: 10 µM. On the procedure:
Growth inhibition of the SW-620 human tumor cell line is measured as a screen for anti-cancer activity. Cells are grown in 96 well plates and exposed to the test compound for 48 hours. Compounds are tested at a single concentration, which is 10^-5 M for most compounds. The reported endpoint is percent growth (GI% or GIPRCNT), where numbers from 0 - 100% represent growth inhibition, and numbers from -100% - 0 represent cell death. For example, a value of 40 represents 60% growth inhibition. A value of 0 means no net growth occurred over the course of the experiment. A value of -40 indicates 40% of cells at the beginning of the experiment died by the end of the experiment. A value of -100 means all cells are dead at the end of the experiment.
NCI-60 Human Tumor Cell Lines Screen was performed using the standard one-dose NCI protocol, which is described in more detail at https://dtp.cancer.gov/discovery_development/nci-60/default.htm.
Compounds with GIPRCNT values below 10 were considered active. Activity score was based on GIPRCNT using the following formula: […]
Score is 0 for GIPRCNT values of 100 or above, 50 for GIPRCNT values of 0, and 100 for GIPRCNT values of -100.
In the case of `CS/C(=C\c1ccc(C(=O)c2ccc(C)cc2)n1C)S(C)=O` (stereo not given), the growth is 101%.

Staying with this test, now noted: 10 µM unless noted.
Turning to `CC(C)(C(=O)c1cccnc1)c1cccnc1`, the growth is 105% and 106%.
On the same count and under the same terms, then `Clc1ccc2c(c1)N(C1CCCN(Cc3ccccc3)C1)c1ccccc1S2` (stereo not given), with 22.6%; and `CCOC(=O)C(N)Cc1cc(I)c(O)c(I)c1` (stereo not given), with 104%; and `COc1ccc(COC=O)cc1`, with 108%.
Same read-out and setting: then `Oc1cccnc1CN1CCOCC1`, with 109% and 101%; and `O=S(=O)(O)c1ccc2cc(O)ccc2c1`, with 99.9%; and `CCNC1=CC(=O)c2ncccc2C1=O`, with 13.8%.
On the same count and under the same terms, then `C=CCN1C(=O)c2ccccc2C1=O`, with 98.5%.
Turning to `Cc1cc2ccccc2c2cc3ccccc3cc12`, the growth was 90%.
On the same count and under the same terms, the same measure for `Nc1ccc(O)c(C(=O)O)c1`: 96.7% and 94.1% and 103%.
For the molecule `O=C1c2ccccc2C(c2ccccc2)C1c1ccccc1` (stereo not given), the growth is 90.1%.
Still for that read-out and setting: the same measure for `COc1ccc(/C=C/C(=O)O)cc1OC`: 103% and 102%; for `O=C1c2cccnc2-c2ncccc21`: 109% [100 µM].
On the same count and under the same terms, the same measure for `Cn1c(-c2ccccc2)cc(=O)cc1-c1ccccc1`: 51.7%; for `COc1ccc2oc3c(ccc[n+]3C)c(=O)c2c1`: 105%.
Still for that read-out and setting: then `COCCCNC1=C(C#N)C(=O)NC(c2cccs2)S1` (stereo not given), with 113%; and `C/C(=C\c1ccccc1)C(O)C(=O)c1nc2ccc([N+](=O)[O-])cc2[nH]c1=O` (stereo not given), with 104%; and `COc1cc2oc3cc(=O)cc4oc(-c5ccccc5)cc(c2c2c1CCC(c1ccccc1)O2)c43` (stereo not given), with 100%.
Consider `O=C1c2ccccc2CN1c1ccccc1`, for which the growth was 105%.
Still for that read-out and setting: the same measure for `C(#CCN1CCOCC1)CCCN1CCOCC1`: 109% and 106%; for `CN(C)C(=S)N(C)C`: 107%.
On the same count and under the same terms, then `CCOc1ccc(/C=C\C(=O)O)cc1`, with 101%; and `CCC(=O)Oc1ccc(OCc2ccccc2)cc1`, with 90.2% and 79.7%; and `COc1ccc(CCNC(=S)NN)cc1OC`, with 99%.
Still for that read-out and setting: the same measure for `CC(=O)/C(N=Nc1ccc(S(=O)(=O)c2ccc(N=N/C(C(C)=O)=C(/C)O)cc2)cc1)=C(\C)O`: 99.4%; for `CC(C)(C)OC(=O)c1ccc(NCc2cc(O)ccc2O)cc1`: 18.9%; for `OCc1ccccc1F`: 58%.
Take `OC1CCCN(Cc2ccccc2)C1` (stereo not given): the growth was 107%.
On the same count and under the same terms, then `Cc1cnc(N)s1`, with 103%; and `O=C1C2=C(Nc3cc(Cl)ccc3N2)OC1c1c[nH]c2ccc(COc3ccccc3)cc12` (stereo not given), with 85%.
On the same count and under the same terms, then `N#Cc1c[nH]n2ccnc12`, with 119%; and `CCCCC/C(C)=N\NC(N)=S`, with 67.5%.
The same measure, in the same setting: then `Cc1nc2c(=O)[nH]c(=S)[nH]c2[nH]c1=O`, with 105% and 101%; and `COC(=O)c1cc(C(=O)OC)cc([N+](=O)[O-])c1`, with 102%.
On to `CCOCCC(=O)O`, for which the growth was 101%.
Still for that read-out and setting: then `O=C(O)C1CSCN1` (stereo not given), with 115% and 113%; and `O=C(OCc1ccccc1)c1ccccc1`, with 110% and 105%.
Still for that read-out and setting: then `Clc1ccc(/C=C/c2ccc3ccccc3n2)cc1`, with 22.8% and 108% and 97.1%.

Staying with this test, now noted: 100 µM.
Take `CS/C(=C\c1ccc(C(=O)c2ccc(C)cc2)n1C)S(C)=O` (stereo not given): the growth is 97.4%.
